According to ChEMBL document CHEMBL3988442, “University of Dundee, Small-Polar-MMV Screening Library” (2021):

Experiments:
[1] = target: T1, Aspartate--tRNA(Asp/Asn) ligase (Mycobacterium tuberculosis (strain ATCC 25618 / H37Rv)) (UniProt P9WFW3); experiment: Assay for Asp RNA synthetase-1 from Mycobacterium tuberculosis; format: functional; parameters: scale not given: direction of the effect not stated beside the values; conditions: 30 µM; further: in the data most compounds retested in dose-response had high values
T1 sequence (whole entry): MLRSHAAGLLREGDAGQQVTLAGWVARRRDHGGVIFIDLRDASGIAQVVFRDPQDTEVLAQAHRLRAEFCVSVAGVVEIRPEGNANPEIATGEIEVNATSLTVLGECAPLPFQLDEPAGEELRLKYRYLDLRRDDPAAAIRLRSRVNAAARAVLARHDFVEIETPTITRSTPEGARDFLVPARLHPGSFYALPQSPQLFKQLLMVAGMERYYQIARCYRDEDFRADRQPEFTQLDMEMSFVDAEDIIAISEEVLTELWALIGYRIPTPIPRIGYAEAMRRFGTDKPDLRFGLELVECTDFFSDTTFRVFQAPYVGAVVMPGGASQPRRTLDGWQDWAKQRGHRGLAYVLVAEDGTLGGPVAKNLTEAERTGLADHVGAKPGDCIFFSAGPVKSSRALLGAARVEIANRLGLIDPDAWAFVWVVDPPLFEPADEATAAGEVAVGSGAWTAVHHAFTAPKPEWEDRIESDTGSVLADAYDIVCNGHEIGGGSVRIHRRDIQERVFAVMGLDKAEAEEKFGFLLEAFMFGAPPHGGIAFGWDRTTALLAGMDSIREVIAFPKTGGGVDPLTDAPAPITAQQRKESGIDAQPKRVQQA

[2] = target: Shiga toxin 2 (Escherichia coli O157:H7) (UniProt P09385+P09386); experiment: E. coli 0.157:H7 Shiga Toxin SOP - stx2 screening assay; format: functional; parameters: scale not given: direction of the effect not stated beside the values; conditions: 30 µM

Structure (SMILES)	Percent Effect [1] [%]	Percent Effect [2] [%]
CN(C)C(=O)N1CCN(CCn2nc3ccccn3c2=O)CC1	-3.02	-19.4
CC(C)c1nc2c(n1C)CCN(CC(=O)Nc1nccs1)C2	-1.5	26
CN(C)Cc1ccnc(C2CCCN2Cc2ccncc2)n1 (stereo not given)	-3.02	-14.5
COc1ccc(Oc2cncc(C3CCCN3C(C)=O)n2)cc1 (stereo not given)	0.194	-6.98
Cn1c(CN2CCCC2)nnc1C1CCCN(C(=O)C2CCOCC2)C1 (stereo not given)	2.71	-6.15
CN(Cc1cnccn1)C(=O)c1ccnc(OC2CCC2)c1	3.71	-6.19
CSCC[C@H](NC(=O)Cn1ccc2c(Cl)cccc21)C(=O)O	-3.22	-22
CCc1c(C(=O)NCC(=O)OCC2CC2)cnn1-c1ccc(C)cc1	-5.03	-6.36
N#CC1(C(=O)N2CCN(Cc3cscn3)CC2)CCCC1	-0.171	9.21
COc1cccc(CN(C)C(=O)CN2CC(n3nc(C)cc3C)C2)c1	1.62	-22.3
O=C(NCc1ccccn1)[C@@H]1CCO[C@@H]2CCN(Cc3ccoc3)C[C@H]21	7.04	4.93
N#CCCN(CCC#N)C(=O)CN1CCCC1Cc1cccc(F)c1 (stereo not given)	5.73	-0.707
CC(C)c1noc(CN(Cc2ccccc2F)C2CC2)n1	12.6	-59.6
Nc1nccc(NCc2cc3n(n2)CCCN(C(=O)C2CCC2)C3)n1	0.0228	1.54
Cc1nnc(NCc2cccnc2N(C)C)c(C#N)c1C	0.728	0.124
CN(C)C[C@@H]1C[C@@H]2CN(C(=O)c3ccoc3)CC[C@@H]2N1CC1CC1	2.34	8.89
CCC(NC(=O)C1CCN(S(C)(=O)=O)CC1)c1ccc(OC)c(OC)c1 (stereo not given)	0	-10.4
CCn1nc2c(cc1=O)CN(Cc1nc(N)c3ccccc3n1)CC2	1.61	15.6
Cc1nnc(N2CC[C@H]3C[C@@H](C(=O)NC4CCCC4)O[C@H]3C2)s1	0.29	-4.68
O=C(CC1CC1)N1CCn2cc(Cn3cncn3)nc2C1	3.1	-11.8
CN(C)CCN1CCCC12CCN(C(=O)c1cccn1C)CC2	-5.96	-0.241
O=C(CCc1ccccc1)C1CCCN(C(=O)c2ncc(F)cc2F)C1 (stereo not given)	7.65	2.26
CC(C)c1nc(C2CCCN2CC(=O)Nc2ccc(Cl)cn2)no1 (stereo not given)	-6.33	9.53

Structure (SMILES)	Percent Effect [1] [%]	Percent Effect [2] [%]
CC(=O)Nc1nc(CN2CCn3c(nnc3C3CC3)C2)cs1	-7.9	-26.2
Cc1ccc(CN(Cc2c[nH]cn2)C2CC(C)(C)NC(C)(C)C2)o1	-1.68	7.12
Cc1nc(C2CCCN(C(=O)c3ccc(OCC4CC4)cc3)C2)no1 (stereo not given)	-8.26	-5.46
COc1ccc(-c2cc(C3CCCCCN3S(=O)(=O)N(C)C)on2)cc1 (stereo not given)	-5.4	-17.1
CC(Cn1cccn1)NC(=O)Nc1ccc(N(C)C)nc1 (stereo not given)	1.98	-47.5
Cn1cc(CCNC(=O)NCc2nnc3n2CCC3)cn1	-2	5.89
c1ccc(-c2cnc(CNC3CCCN(c4cccnn4)C3)o2)cc1 (stereo not given)	-3.48	4.96
c1cncc(-c2nccc(CN3CCCC3)n2)c1	2.87	-20.7
CC(C)c1ncc2c(n1)CN(Cc1nc(Cc3ccccc3)no1)CC2	-4.05	-0.282
CCC1(CC)Cc2ccccc2-c2nc(NCCO)[nH]c(=O)c21	6.5	17.7
CCn1nnc2c1C(COC)CN(C(=O)Cc1cccs1)C2 (stereo not given)	-8.15	-30.3
CCN(CC)CCNC(=O)c1cc(C(C)C)nc(N2CCCC2)n1	2.18	-34
O=C(Cc1ccccc1F)N1CCN(C(=O)c2cccc(F)c2)CC1	23.6	-39.5
COc1cc(C)sc1C(=O)N1CC(c2cccnc2)C1	3.09	12.6
CCS(=O)(=O)N1C[C@H]2CN(Cc3cccnc3)C(=O)[C@H]2C1	3.48	-32.6
CCc1nc(CN2CCCN(C(=O)c3c(C)noc3C)CC2)cs1	1.9	-25.2
Cc1ncsc1CN1C[C@H](C(=O)N2CCCO2)[C@@H]2CCO[C@@H]2C1	-1.48	-4.78
Cc1ccc(NC(=O)NC(C)c2nc[nH]n2)s1 (stereo not given)	3.94	17.2
CCOc1ncccc1C(=O)N(C)Cc1ncc(C)c(OC)c1C	-0.375	19.7
COc1ccc(OCc2cc(C(=O)N3CCN[C@H](C)C3)n[nH]2)c(Cl)c1	-1.22	-61
Cc1ccc(C(=O)N2C[C@@H]3COC[C@]3(COc3cccnc3)C2)cn1	2.55	-13.2
Cn1c(CN2CCN(CC3CC3)CC2)nnc1C1CCC1	8.05	-37.5
